The text below walks through data of PubChem BioAssay AID1210 (NMMLSC, 2008).

Active and inactive are the calls of the source.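 How the source made its calls: active means blocks over 70% of labeled estradiol binding at 10 µM, or over a set limit at 100 nM; inactive means the rest.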

The assay concerns the target Estrogen receptor beta (Homo sapiens) (UniProt Q92731). Description: ERbeta ligand binders by competition, primary screen, cell-based, Cos7 ERbeta-GFP, flow cytometry (AID 1210).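 Further: 0% = DMSO vehicle wells and 100% = complete loss of labeled estradiol signal.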 Conditions: fluorescent estrogen binding, stronger effect = higher value. (Flow cytometry measures light scatter and fluorescence of single cells or particles in a stream.)
[1] abbreviates: ligand binding inhibition, at 0.1 µM.

Sequence of Estrogen receptor beta (Homo sapiens) (Q92731 whole entry, looked up): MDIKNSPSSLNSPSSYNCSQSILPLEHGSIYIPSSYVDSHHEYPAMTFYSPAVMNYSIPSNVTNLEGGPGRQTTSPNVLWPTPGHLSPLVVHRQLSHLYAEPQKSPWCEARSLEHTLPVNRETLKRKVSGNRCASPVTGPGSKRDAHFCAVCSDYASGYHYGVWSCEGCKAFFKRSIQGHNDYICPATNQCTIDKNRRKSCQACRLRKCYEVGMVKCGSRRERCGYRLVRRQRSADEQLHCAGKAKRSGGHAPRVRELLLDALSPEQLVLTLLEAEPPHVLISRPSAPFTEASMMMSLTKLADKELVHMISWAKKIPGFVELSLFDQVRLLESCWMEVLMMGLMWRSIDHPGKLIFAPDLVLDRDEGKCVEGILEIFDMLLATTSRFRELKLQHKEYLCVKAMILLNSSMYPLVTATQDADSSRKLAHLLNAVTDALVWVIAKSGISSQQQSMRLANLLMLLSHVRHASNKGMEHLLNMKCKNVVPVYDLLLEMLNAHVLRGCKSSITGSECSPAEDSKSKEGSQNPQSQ

The term inhibition denotes the change of the read-out against control, counted positive when it falls. In the case of `C/C(N)=C(/C#N)C(=O)CSc1nnc(Cc2ccccc2F)n1N`, the inhibition runs as follows: (at 10 µM) 22% (inactive); under setting [1], 7%.
For the compound `C/C(N)=C(/C#N)C(=O)CSc1nnc(Nc2ccccc2C)s1`, the inhibition is, setting by setting: (at 10 µM) 44% (inactive); under setting [1], 13%.
The corresponding values for `O=C(COC(=O)c1ccccc1)NCc1ccco1` are 67% (inactive) and 16%.
In the case of `N=c1c(C(=O)NCc2ccc(F)cc2)cc2c(=O)n3ccccc3nc2n1Cc1cccnc1`, the inhibition reads like this: (at 10 µM) 30% (inactive); under setting [1], 34%.
The like results for `Cc1ccc(/C=c2\sc3nc(-c4ccco4)nn3c2=O)o1` were, in that order, 61% (inactive) and 27%.
The like results for `O=C(Nc1ccc2oc(-c3ccccc3F)nc2c1)c1cncc(Br)c1` were, in that order, 63% (inactive) and 25%.
